{"source": "PubChem BioAssay AID720709", "about": "(National Center for Advancing Translational Sciences (NCATS), 2013)", "note": "Hit rate of the full screen: of about 360,000 compounds, about 520 (0.14%) were called active. About 3% were inconclusive and are not listed. The sample as a whole holds a higher share of actives than the screen did. Values without a mark were called inactive. Calls follow the shape of the dose curve; as a rule, active = well fitted inhibition curve with a large enough effect; inconclusive = small, poorly fitted or top-dose-only effect; inactive = no such curve, though single readings can be large or run the other way. Potency is read from the fitted curve at half-maximal effect.", "data": [{"target": "Rap guanine nucleotide exchange factor 3 (Homo sapiens) (UniProt O95398)", "sequence (O95398 whole entry, looked up)": "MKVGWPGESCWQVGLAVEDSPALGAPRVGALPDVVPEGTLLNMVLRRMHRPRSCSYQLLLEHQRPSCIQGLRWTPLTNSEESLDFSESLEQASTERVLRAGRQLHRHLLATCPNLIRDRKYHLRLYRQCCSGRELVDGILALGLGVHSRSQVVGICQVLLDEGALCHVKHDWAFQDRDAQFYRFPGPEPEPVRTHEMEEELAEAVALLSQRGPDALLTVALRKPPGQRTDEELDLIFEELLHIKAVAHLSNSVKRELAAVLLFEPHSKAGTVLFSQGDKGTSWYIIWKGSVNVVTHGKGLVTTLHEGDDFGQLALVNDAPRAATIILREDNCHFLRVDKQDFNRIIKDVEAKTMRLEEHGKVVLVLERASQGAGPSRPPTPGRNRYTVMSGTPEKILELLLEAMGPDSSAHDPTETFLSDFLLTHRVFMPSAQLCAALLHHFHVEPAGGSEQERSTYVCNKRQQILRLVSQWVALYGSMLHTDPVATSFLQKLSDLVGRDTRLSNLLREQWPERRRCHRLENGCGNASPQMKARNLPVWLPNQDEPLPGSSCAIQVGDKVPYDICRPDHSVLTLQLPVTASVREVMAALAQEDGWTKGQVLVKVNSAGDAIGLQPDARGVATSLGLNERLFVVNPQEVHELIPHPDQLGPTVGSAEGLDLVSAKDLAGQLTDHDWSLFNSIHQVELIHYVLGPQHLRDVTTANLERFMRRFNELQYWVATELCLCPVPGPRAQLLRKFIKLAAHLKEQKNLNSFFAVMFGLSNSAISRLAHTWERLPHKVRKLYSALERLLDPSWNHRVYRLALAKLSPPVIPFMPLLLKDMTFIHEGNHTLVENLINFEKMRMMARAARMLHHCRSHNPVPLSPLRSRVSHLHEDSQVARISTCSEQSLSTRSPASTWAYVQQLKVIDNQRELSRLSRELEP", "experiment": "qHTS for Antagonist of cAMP-regulated guanine nucleotide exchange factor 3 (EPAC1): primary screen; also: nearly all actives have a fitted effect of over 50% in size", "conditions": "EPAC1 GEF assay, Rap1b-BODIPY-GDP exchange fluorescence; series mostly up to 115 µM; activity change, negative = inhibition: at the top concentration", "description": "In multi-cellular eukaryotic organisms, the effects of cAMP are transduced by two ubiquitously-expressed intracellular cAMP receptors, the classic protein kinase A/cAMP-dependent protein kinase (PKA/cAPK) and the more recently discovered exchange protein directly activated by cAMP/cAMP-regulated guanine nucleotide exchange factor (EPAC/cAMP-GEF). Both PKA and EPAC are ubiquitously expressed in all tissues, and an increase in intracellular cAMP levels will lead to the activation of both PKA and EPAC. Therefore, careful dissections of the individual role and relative contribution of EPAC and PKA within the overall cAMP signaling in various model systems are critical for further elucidating the mechanism of cAMP signaling. To date no EPAC-specific antagonists and agonist, as well as isoform-specific agonists have been reported, and developing EPAC-specific pharmacological probes to determine the physiological functions that EPAC play in the overall cAMP-mediated signaling remains a major challenge within the research field. Furthermore, identified regulators of EPAC may lead to new mechanism-based therapeutic strategies specifically targeting the EPAC / cAMP-signaling components as EPAC has been implicated to play important roles in major human pathological conditions such as diabetes, heart disease, and cancer. This qHTS will be used to screen the Molecular Libraries Small Molecule Repository (MLSMR) as a concentration-titration series using the NCGC unique quantitative screening (qHTS) platform to find inhibitors for EPAC1. In addition, this assay will also be used as a counterscreen for the EPAC2 qHTS. This fluorescent based assay is developed and validated for EPAC1 that measures exchange using EPAC effector Rap1 complex with BODIPY-GDP, a GDP analog with a tethered fluorophores. Inhibitors are identified by monitoring the change in fluorescence signal as the exchanged free BODIPY-GDP has a reduced fluorescence compared to Rap1-bound BODIPY-GDP. Decrease in signal (inhibition) is the desired outcome for the EPAC1 antagonist while no activity in this assay is desired for the EPAC2 antagonist counterscreen. de Rooij, J., Zwartkruis, F. J., Verheijen, M. H., Cool, R. H., Nijman, S. M., Wittinghofer, A., and Bos, J.L. (1998) Nature 396, 474-477 [2] Kawasaki, H., Springett, G. M., Mochizuki, N., Toki, S., Nakaya, M., Matsuda, M., Housman, D. E., and Graybiel, A. M. (1998) Science 282, 2275-2279 NIH Chemical Genomics Center [NCGC] NIH Molecular Libraries Probe Centers Network [MLPCN] MLPCN Grant: NS066510 Assay Submitter (PI): Xiaodong Cheng, The University of Texas, Medical Branch\nBriefly, three uL of reagents (100 nM EPAC1, 250 nM RAP1B-BODIPY-GDP, 50 uM GDP) were dispensed into a 1536-well Greiner black solid-bottom medium binding assay plate. Controls and test compounds (23 nL) were transferred to the plate via a Kalypsys pin tool equipped with a 1536-pin array. The plates were centrifuged at 1,000 rpm for 15 seconds followed by 5 minute incubation at room temperature. The assay plates were read at 5 minute intervals for 30 minutes in the ViewLux plate reader using 480nm excitation and 540nm emission filters. The results were normalized to the […] positive control ATA and DMSO.", "units": {"activity change, negative = inhibition": "%"}, "values": [{"smiles": "CCCCCc1c(-c2ccc(OC)c(OC)c2)ncn1CCc1ccccc1OC", "activity change, negative = inhibition": -9.08}, {"smiles": "COc1ccc(C(=O)NCC[N+](C)(C)C)cc1", "activity change, negative = inhibition": 4.59}, {"smiles": "COC(=O)[C@@]12C[C@@H](CC(=O)N3CCC(c4ccccc4)CC3)C(=O)N(Cc3ccccc3)C1=CCC(C)(C)C2", "activity change, negative = inhibition": 6.68}, {"smiles": "CC1(C)OC(=O)C2=C(C[C@@H](C3CC3)O[C@H]2c2ccc(Cl)cc2)O1", "activity change, negative = inhibition": -6.86}, {"smiles": "COC(=O)C[C@H]1C=C[C@@H](NS(=O)(=O)c2ccc(C)cc2)[C@@H](CO)O1", "activity change, negative = inhibition": 14}, {"smiles": "Cc1nccn1-c1ccc(NC(=O)[C@H]2O[C@@H](n3ccc(=O)[nH]c3=O)[C@H](O)[C@@H]2O)cc1", "activity change, negative = inhibition": -7.46}, {"smiles": "O=C(NCc1ccccc1)C1c2ccccc2OCC(=O)N1CCCN1CCOCC1", "note": "(centres undefined)", "activity change, negative = inhibition": -7.15}, {"smiles": "OC(c1ccccc1)(c1ccccc1)C1CCN(CCCOc2ccccc2)CC1", "activity change, negative = inhibition": 16.4}, {"smiles": "COc1ccc(C(C(=O)NCc2ccccc2)n2c(=O)c(-c3ccccc3)nc3ccccc32)cc1", "note": "(centres undefined)", "activity change, negative = inhibition": -4.62}, {"smiles": "Cn1cnc(S(=O)(=O)N2C[C@@H](O)COC[C@@H]3O[C@H](CC(=O)NC4CCC4)CC[C@H]32)c1", "activity change, negative = inhibition": -13.4}, {"smiles": "N#Cc1ccc(C(C(=O)NCc2ccccc2)n2c(=O)c(-c3ccco3)nc3ccccc32)cc1", "note": "(centres undefined)", "activity change, negative = inhibition": -6.44}, {"smiles": "CCOc1ccc(CC(=O)Nc2ccc(S(=O)(=O)Nc3cc(C)on3)cc2)cc1OCC", "activity change, negative = inhibition": 4.44}, {"smiles": "Cc1cc(Br)cn2c(Cc3ccccc3C(F)(F)F)c(-c3ccc(Cl)cc3)nc12", "activity change, negative = inhibition": -8.75}, {"smiles": "CCOC(=O)[C@]12CCCC=C1N(Cc1ccc(Cl)cc1Cl)C(=O)[C@H](CC(=O)N1CCCCC1)C2", "activity change, negative = inhibition": 24.7}, {"smiles": "CC1(C)OC(=O)C2=C(C[C@@H](C3CCCC3)O[C@@H]2c2ccc(Cl)cc2)O1", "activity change, negative = inhibition": -10.6}, {"smiles": "Cc1cccc(C)c1NC(=O)C(c1cccc2ccccc12)n1c(=O)c(-c2ccco2)nc2ccccc21", "note": "(centres undefined)", "activity change, negative = inhibition": -20.9}, {"smiles": "N#Cc1c(-c2ccccc2)nc(SCc2cccc(C(F)(F)F)c2)[nH]c1=O", "Potency": "70.8 µM (active)"}, {"smiles": "O=C(Nc1ccc(S(=O)(=O)Nc2nccs2)cc1)c1cc(=O)[nH]c2ccccc12", "activity change, negative = inhibition": -5.17}, {"smiles": "Cc1cc(Br)cn2c(Cc3ccsc3)c(-c3ccc(C#N)cc3)nc12", "activity change, negative = inhibition": -4.89}, {"smiles": "COc1ccc([C@H]2CC(=O)C[C@@H](CCn3cc(CC4CCCC4)nn3)O2)cc1", "activity change, negative = inhibition": 4.12}, {"smiles": "Cc1cc2nc(-c3ccc(F)cc3)c(Cc3ccsc3)n2c(C)c1Br", "activity change, negative = inhibition": 7.15}, {"smiles": "CCC(C(=O)NC(C)(C)C)n1c(-c2ccccc2)nc2ccccc21", "note": "(centres undefined)", "activity change, negative = inhibition": -11.7}, {"smiles": "COc1cccc(-c2nc3nc(C)cc(C)n3c2NC2CCCCC2)c1", "activity change, negative = inhibition": -3.19}, {"smiles": "CCc1nnc(NS(=O)(=O)c2ccc(NC(=O)c3cccc(OC(F)(F)C(F)F)c3)cc2)s1", "activity change, negative = inhibition": 6.32}, {"smiles": "O=c1[nH]c(SCc2cccc(F)c2)nc2ccccc12", "activity change, negative = inhibition": -4.22}, {"smiles": "CCC(CC)C(C(=O)NC1CCCC1)N1CCN(c2cc(C)nc3ccccc23)CC1", "note": "(centres undefined)", "activity change, negative = inhibition": 1.74}, {"smiles": "Cc1cccc(C)c1NC(=O)C(c1cccc(F)c1)N1CCN(C)CC1", "note": "(centres undefined)", "activity change, negative = inhibition": 6.48}, {"smiles": "FC(F)(F)c1cccc(-c2nc3ccccc3n2C(c2ccccc2)c2nc3ccccc3[nH]2)c1", "note": "(centres undefined)", "activity change, negative = inhibition": -10.9}, {"smiles": "Cc1ccc2nc(-c3ccco3)c(Cc3cccc(Cl)c3)n2c1", "activity change, negative = inhibition": -18.2}, {"smiles": "CC(=O)C[C@@H]1OC[C@H](CO)N1S(=O)(=O)c1ccc(C)cc1", "activity change, negative = inhibition": 9.07}, {"smiles": "Cc1c(CC(=O)N2CCN(C(=O)C3COc4ccccc4O3)CC2)c(=O)oc2c(O)c(O)ccc12", "note": "(centres undefined)", "Potency": "100 µM (active)"}, {"smiles": "O=C1C(Sc2cccc(F)c2)=C[C@@]2(O)CC[C@@H](O)[C@]1(Sc1cccc(F)c1)[C@H]2O", "activity change, negative = inhibition": -1.01}, {"smiles": "COc1ccc(C(C#N)=C2C=CC(=NO)c3ccccc32)cc1", "activity change, negative = inhibition": -2.56}, {"smiles": "COc1ccc2c(C)c(CCC(=O)NC3CC3)c(=O)oc2c1C", "activity change, negative = inhibition": -3.71}, {"smiles": "CO[C@@H]1CN(C)C(=O)c2cc(NC(=O)C3CC3)ccc2OC[C@H](C)N(C(=O)CN2CCOCC2)C[C@@H]1C", "activity change, negative = inhibition": -0.664}, {"smiles": "CC(C)NC(=O)N1Cc2cc(C(=O)NCC(F)(F)F)nc(-c3cccc(-c4cc5ccccc5o4)c3)c2[C@@H]1CCO", "activity change, negative = inhibition": 7.65}, {"smiles": "O=C(NCc1ccccc1)C1c2ccccc2OCC(=O)N1C1CC1", "note": "(centres undefined)", "activity change, negative = inhibition": -2.01}, {"smiles": "COCCNC(=O)C1C(=O)Nc2ccccc2C(=O)N1c1ccc2c(c1)OCCO2", "note": "(centres undefined)", "activity change, negative = inhibition": -13.8}, {"smiles": "Cc1ccc(S(=O)(=O)N2CC3C(=O)C[C@@H](c4ccccc4Cl)N(S(=O)(=O)c4ccc(C)cc4)C3CC2c2ccccc2)cc1", "note": "(some centres undefined)", "activity change, negative = inhibition": 0.258}, {"smiles": "OCCC#Cc1ccc(N2C(c3ccsc3)=Cc3ccc(F)cc3C2c2c[nH]c3ccccc23)cc1", "note": "(centres undefined)", "activity change, negative = inhibition": 1.44}, {"smiles": "CCCCC(O)C1=C[N+](=O)CC=C1", "note": "(centres undefined)", "activity change, negative = inhibition": 14.4}, {"smiles": "CCOC(=O)N1CCN(C(=O)C[C@@H]2C[C@@]3(C(=O)OC)CCCCC=C3N(CCC3=CCCCC3)C2=O)CC1", "activity change, negative = inhibition": -16.7}, {"smiles": "O=C(C[C@H]1CC[C@@H](NC(=O)c2ccncc2)[C@@H](CO)O1)NCC1CC1", "activity change, negative = inhibition": -10.8}, {"smiles": "Cc1ccc(-c2nc3c(C)cc(Br)cn3c2Cc2ccccc2)cc1", "activity change, negative = inhibition": -12.7}]}]}
